# Test results taken from PubChem BioAssay (NCATS).
# Results filed as inconclusive are left out. A call without a number means that no potency is given here. Calls of active or inactive are those of the source. Unless noted, calls come from the whole dose curve; as a rule, active = well fitted curve in the direction sought with a large enough effect; inconclusive = small, poorly fitted or top-dose-only effect, or another doubt; inactive = no such curve, though single readings can be large; an effect the other way counts as inactive or inconclusive.
# Tests used:
# [1] = qHTS Assay for Lipid Storage Modulators (AID 1519; calls by dose curve); settings: Drosophila S3 cells, BODIPY lipid droplet/cell ratio, laser cytometry, cells loaded with oleic acid
# Procedure, shortened: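 Cells seeded at 5,000 per well were treated with compounds over a concentration series and loaded with oleic acid (400 uM, as added). Lipid droplet fluorescence (488 nm excitation, 500-530 nm channel) was read by laser-scanning cytometry and normalized to 20 uM Triacsin C.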
# [2] = biological target: ATP-dependent 6-phosphofructokinase (Trypanosoma brucei brucei) (UniProt O15648); assay: qHTS Assay to Find Inhibitors of T. brucei phosphofructokinase: hit validation (AID 492961);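 note: luminescence reports ADP formed as PFK phosphorylates fructose-6-phosphate with ATP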; settings: T. brucei PFK, ADP-Glo luminescence; series mostly up to 24.3 µM
# ATP-dependent 6-phosphofructokinase (Trypanosoma brucei brucei), sequence (O15648 whole entry, looked up): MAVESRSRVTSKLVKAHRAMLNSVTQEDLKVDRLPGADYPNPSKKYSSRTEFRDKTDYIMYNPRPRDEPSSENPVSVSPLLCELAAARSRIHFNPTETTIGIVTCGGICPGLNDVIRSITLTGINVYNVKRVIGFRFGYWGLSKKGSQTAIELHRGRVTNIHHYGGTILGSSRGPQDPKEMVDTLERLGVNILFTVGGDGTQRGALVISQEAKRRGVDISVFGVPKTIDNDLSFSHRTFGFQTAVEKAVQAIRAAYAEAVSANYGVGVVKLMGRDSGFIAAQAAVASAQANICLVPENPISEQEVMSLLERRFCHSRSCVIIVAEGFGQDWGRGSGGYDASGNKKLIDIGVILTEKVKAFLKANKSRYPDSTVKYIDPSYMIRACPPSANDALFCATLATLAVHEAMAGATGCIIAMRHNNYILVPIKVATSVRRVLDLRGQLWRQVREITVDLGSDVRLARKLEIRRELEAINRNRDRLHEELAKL
# Procedure, shortened: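 Compounds titrated; %activity normalized to 0x and 1x enzyme controls, curve-fitted. Readout: ADP-Glo luminescence after 45 min room-temperature reaction of 1.25 nM PFK, 0.1 mM ATP, 0.5 mM F6P, pH 8.0.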
# [3] = biological target: Ubiquitin carboxyl-terminal hydrolase 1 (Homo sapiens) (UniProt O94782); assay: Inhibitors of USP1/UAF1: Pilot qHTS (AID 504865); settings: purified USP1/UAF1, Ub-rhodamine cleavage fluorescence; series mostly up to 114 µM;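 note: rhodamine fluorescence freed from ubiquitin-rhodamine substrate followed over time; top concentration of the series differs between compounds; nearly all actives have a fitted effect of over 35% in size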
# Ubiquitin carboxyl-terminal hydrolase 1 (Homo sapiens), sequence (O94782 whole entry, looked up): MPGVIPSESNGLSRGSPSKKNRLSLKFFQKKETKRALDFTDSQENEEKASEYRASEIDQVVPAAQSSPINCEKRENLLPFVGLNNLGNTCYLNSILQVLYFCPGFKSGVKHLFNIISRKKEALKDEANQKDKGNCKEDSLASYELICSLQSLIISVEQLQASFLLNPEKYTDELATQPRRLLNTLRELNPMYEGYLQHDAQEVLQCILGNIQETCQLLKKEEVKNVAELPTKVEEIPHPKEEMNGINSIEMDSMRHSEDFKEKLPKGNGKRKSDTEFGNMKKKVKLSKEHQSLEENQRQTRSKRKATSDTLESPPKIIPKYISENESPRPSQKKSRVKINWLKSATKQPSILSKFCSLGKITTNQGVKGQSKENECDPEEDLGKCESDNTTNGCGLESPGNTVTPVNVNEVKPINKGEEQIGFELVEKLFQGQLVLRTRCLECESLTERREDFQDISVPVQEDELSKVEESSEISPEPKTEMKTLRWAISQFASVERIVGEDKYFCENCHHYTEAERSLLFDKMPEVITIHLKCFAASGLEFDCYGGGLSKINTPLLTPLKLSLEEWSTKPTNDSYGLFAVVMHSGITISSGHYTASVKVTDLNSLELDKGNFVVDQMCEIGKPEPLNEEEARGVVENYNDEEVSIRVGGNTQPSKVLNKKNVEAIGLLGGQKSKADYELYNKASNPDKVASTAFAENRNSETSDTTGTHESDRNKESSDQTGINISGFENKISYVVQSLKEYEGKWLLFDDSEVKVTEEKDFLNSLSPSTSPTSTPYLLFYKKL
# Procedure, shortened: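 1nM USP1/UAF1 + cpd, 15 min RT; start w/ Ub-Rho 150nM final; kinetic FL 480/540 nm, 6 reads q60 s. Buffer 50mM HEPES pH 7.8, 0.5mM EDTA, 1mM TCEP, 0.01% Tween-20, 0.1 mg/ml BSA.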
# [4] = biological target: Luciferin 4-monooxygenase (Photinus pyralis) (UniProt P08659); assay: Biochemical firefly luciferase enzyme assay for NPC (AID 624030);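 note: purified P. pyralis luciferase at 10 nM with luciferin and ATP substrate; nearly all actives have a fitted effect of over 70% in size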; settings: purified P. pyralis luciferase, luminescence, 5 min; series mostly up to 24.9 µM
# Luciferin 4-monooxygenase (Photinus pyralis), sequence (P08659 whole entry, looked up): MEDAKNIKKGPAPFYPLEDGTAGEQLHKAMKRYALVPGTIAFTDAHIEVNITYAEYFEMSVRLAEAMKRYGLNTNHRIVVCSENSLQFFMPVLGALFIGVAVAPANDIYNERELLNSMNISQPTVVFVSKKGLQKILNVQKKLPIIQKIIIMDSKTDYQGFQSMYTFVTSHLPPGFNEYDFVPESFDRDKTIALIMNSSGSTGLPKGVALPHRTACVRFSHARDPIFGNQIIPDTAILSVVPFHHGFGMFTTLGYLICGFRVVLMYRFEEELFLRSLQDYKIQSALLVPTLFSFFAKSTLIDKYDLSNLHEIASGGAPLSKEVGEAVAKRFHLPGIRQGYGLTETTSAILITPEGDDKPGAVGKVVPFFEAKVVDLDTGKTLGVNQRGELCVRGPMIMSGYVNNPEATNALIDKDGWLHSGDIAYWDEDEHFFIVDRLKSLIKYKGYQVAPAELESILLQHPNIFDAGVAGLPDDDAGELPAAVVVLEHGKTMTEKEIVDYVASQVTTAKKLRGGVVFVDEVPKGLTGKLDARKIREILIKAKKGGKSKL
# Procedure, shortened: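 Purified P. pyralis luciferase at 10 nM in 50 mM Tris Acetate (final), luminescence read within 5 minutes of enzyme addition to compounds. Activity normalised to PTC124 versus DMSO; concentration-response curves classed by r2, magnitude and activity.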
# [5] = qHTS profiling for inhibitors of Plasmodium falciparum proliferation (AID 504749); note: nearly all actives have a fitted effect of over 60% in size; settings: P. falciparum in erythrocytes, SYBR Green DNA, 72 h, at 12.8 µM (top of the series)
# Procedure, shortened: (§1)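 SYBR Green fluorescence (ex 485 nm, em 535 nm) reports parasite DNA after 72 h compound exposure of infected red cells at 0.3% parasitemia, 2.5% hematocrit; signal normalized to 0.29 uM artemisinin and vehicle wells.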
# 3D7 = assay: as above; settings: P. falciparum in erythrocytes, SYBR Green DNA, 72 h; series mostly up to 12.8 µM
# Procedure, shortened: as §1
# AS120 = assay: as above; settings: P. falciparum in erythrocytes, SYBR Green DNA, 72 h; series mostly up to 12.8 µM
# Procedure, shortened: as §1
# C2A = assay: as above; settings: P. falciparum in erythrocytes, SYBR Green DNA, 72 h; series mostly up to 12.8 µM
# Procedure, shortened: as §1
# CP185 = assay: as above; settings: P. falciparum in erythrocytes, SYBR Green DNA, 72 h; series mostly up to 12.8 µM
# Procedure, shortened: as §1
# CP191 = assay: as above; settings: P. falciparum in erythrocytes, SYBR Green DNA, 72 h; series mostly up to 12.8 µM
# Procedure, shortened: as §1
# CP192 = assay: as above; settings: P. falciparum in erythrocytes, SYBR Green DNA, 72 h; series mostly up to 12.8 µM
# Procedure, shortened: as §1
# CP217 = assay: as above; settings: P. falciparum in erythrocytes, SYBR Green DNA, 72 h; series mostly up to 12.8 µM
# Procedure, shortened: as §1
# CP238 = assay: as above; settings: P. falciparum in erythrocytes, SYBR Green DNA, 72 h; series mostly up to 12.8 µM
# Procedure, shortened: as §1
# CP247 = assay: as above; settings: P. falciparum in erythrocytes, SYBR Green DNA, 72 h; series mostly up to 12.8 µM
# Procedure, shortened: as §1
# CP250 = assay: as above; settings: P. falciparum in erythrocytes, SYBR Green DNA, 72 h; series mostly up to 12.8 µM
# Procedure, shortened: as §1
# CP262 = assay: as above; settings: P. falciparum in erythrocytes, SYBR Green DNA, 72 h; series mostly up to 12.8 µM
# Procedure, shortened: as §1
# ECU = assay: as above; settings: P. falciparum in erythrocytes, SYBR Green DNA, 72 h; series mostly up to 12.8 µM
# Procedure, shortened: as §1
# FAB9 = assay: as above; settings: P. falciparum in erythrocytes, SYBR Green DNA, 72 h; series mostly up to 12.8 µM
# Procedure, shortened: as §1
# HB3 = assay: as above; settings: P. falciparum in erythrocytes, SYBR Green DNA, 72 h; series mostly up to 12.8 µM
# Procedure, shortened: as §1
# SC27B = assay: as above; settings: P. falciparum in erythrocytes, SYBR Green DNA, 72 h; series mostly up to 12.8 µM
# Procedure, shortened: as §1
# [6] = measured here: cell count channel max response
# [7] = measured here: lipid channel max response
structure (smiles),measurement,setting,value
COc1ccccc1OC[C@H](O)CO,"activity change, negative = inhibition",[1]; at 25.7 µM (top of the series),-4.43% (inactive)
same,max response,[1]; [6],-24.7%
same,max response,[1]; [7],-36%
same,outcome,[2],inactive
same,Potency,[3],inactive
same,Potency,[4],inactive
same,"activity, negative = inhibition",[5]; parasite line A,5.68% (inactive)
same,"activity, negative = inhibition",[5]; parasite line B,4.87% (inactive)
same,Potency,3D7,inactive
same,Potency,AS120,inactive
same,Potency,C2A,inactive
same,Potency,CP185,inactive
same,Potency,CP191,inactive
same,Potency,CP192,inactive
same,Potency,CP217,inactive
same,Potency,CP238,inactive
same,Potency,CP247,inactive
same,Potency,CP250,inactive
same,Potency,CP262,inactive
same,Potency,ECU,inactive
same,Potency,FAB9,inactive
same,Potency,HB3,inactive
same,Potency,SC27B,inactive
Nc1nc(=S)c2ncn([C@H]3O[C@@H](CO)[C@@H](O)[C@@H]3O)c2[nH]1,"activity change, negative = inhibition",[1]; at 25.7 µM (top of the series),-1.4% (inactive)
same,max response,[1]; [6],2.2%
same,max response,[1]; [7],-3.95%
same,Potency,[3],inactive
CC(=O)O[C@H]1C[C@H]2CC[C@@H]3[C@@H](CC[C@]4(C)[C@H](OC(C)=O)[C@H]([N+]5(C)CCCCC5)C[C@@H]34)[C@]2(C)C[C@H]1[N+]1(C)CCCCC1,"activity change, negative = inhibition",[1]; at 25.7 µM (top of the series),-3.97% (inactive)
same,max response,[1]; [6],0.133%
same,max response,[1]; [7],-5.07%
C1CCN2C[C@@H]3C[C@@H](CN4CCCC[C@H]34)[C@H]2C1,"activity change, negative = inhibition",[1]; at 25.7 µM (top of the series),-1.82% (inactive)
same,max response,[1]; [6],-3.93%
same,max response,[1]; [7],-5.58%
same,outcome,[2],inactive
same,Potency,[3],inactive
same,Potency,[4],inactive
same,"activity, negative = inhibition",[5]; parasite line A,5.24% (inactive)
same,"activity, negative = inhibition",[5]; parasite line B,14.7% (inactive)
same,Potency,3D7,inactive
same,Potency,AS120,inactive
same,Potency,C2A,inactive
same,Potency,CP185,inactive
same,Potency,CP191,inactive
same,Potency,CP192,inactive
same,Potency,CP217,inactive
same,Potency,CP238,inactive
same,Potency,CP247,inactive
same,Potency,CP250,inactive
same,Potency,CP262,inactive
same,Potency,ECU,inactive
same,Potency,FAB9,inactive
same,Potency,HB3,inactive
same,Potency,SC27B,inactive
C[C@@H](CN1c2ccccc2Sc2ccccc21)N(C)C,"activity change, negative = inhibition",[1]; at 25.7 µM (top of the series),-3.2% (inactive)
same,max response,[1]; [6],-10.2%
same,max response,[1]; [7],-13.4%
same,Potency,[3],inactive
CC(C)(C)NC(=O)[C@@H]1C[C@H]2CCCC[C@@H]2CN1C[C@H](O)[C@H](Cc1ccccc1)NC(=O)[C@@H](CC(N)=O)NC(=O)c1ccc2ccccc2n1,"activity change, negative = inhibition",[1]; at 25.7 µM (top of the series),-0.923% (inactive)
same,max response,[1]; [6],1.41%
same,max response,[1]; [7],-0.968%
COc1cc2ccc(=O)oc2c(O)c1O,"activity change, negative = inhibition",[1]; at 57.5 µM (top of the series),-4.51% (inactive)
same,max response,[1]; [6],13.9%
same,max response,[1]; [7],11.4%
CN1[C@H](CC(=O)c2ccccc2)CCC[C@H]1C[C@@H](O)c1ccccc1,"activity change, negative = inhibition",[1]; at 57.5 µM (top of the series),-2.41% (inactive)
same,max response,[1]; [6],-11.7%
same,max response,[1]; [7],-13.6%
COc1ccc2c(c1)N(C[C@@H](C)CN(C)C)c1ccccc1S2,"activity change, negative = inhibition",[1]; at 25.7 µM (top of the series),-4.01% (inactive)
same,max response,[1]; [6],-9.35%
same,max response,[1]; [7],-12.9%
same,outcome,[2],inactive
same,Potency,[4],inactive
same,"activity, negative = inhibition",[5]; parasite line A,2.81% (inactive)
same,"activity, negative = inhibition",[5]; parasite line B,-1.87% (inactive)
same,Potency,3D7,inactive
same,Potency,AS120,inactive
same,Potency,C2A,inactive
same,Potency,CP185,inactive
same,Potency,CP191,inactive
same,Potency,CP192,inactive
same,Potency,CP217,inactive
same,Potency,CP238,inactive
same,Potency,CP247,inactive
same,Potency,CP250,inactive
same,Potency,CP262,inactive
same,Potency,ECU,inactive
same,Potency,FAB9,inactive
same,Potency,HB3,inactive
same,Potency,SC27B,inactive
CC(=O)/C(C)=N\O,"activity change, negative = inhibition",[1]; at 57.5 µM (top of the series),-1.01% (inactive)
same,max response,[1]; [6],-2.91%
same,max response,[1]; [7],-2.64%
same,Potency,[3],inactive
